For 37 compounds, inhibition results are on record in ChEMBL document CHEMBL3433997, “St. Jude Leishmania screening dataset” (2016).

Common to all, as to format: functional
For assay [1], the target named is Solute carrier family 2, facilitated glucose transporter member 1 (Homo sapiens) (UniProt P11166). Kind of assay: ST_JUDE_LEISH: Cytotoxicity at 2uM final concentration against transgenic Leishmania Mexicana promastigotes LmGLUT1 that are glucose transport deficient and complemented with the human glucose transporter GLUT1. Activity is measured by DNA content using SYBR green in vitro.

Assay [2] has as its target Hexose transporter 1 (Plasmodium falciparum) (UniProt O97467). Nature of the assay: ST_JUDE_LEISH: Cytotoxicity at 2uM final concentration against transgenic Leishmania Mexicana promastigotes LmPfHT that are glucose transport deficient and complemented with the Plasmodium falciparum hexose transporter. Activity is measured by DNA content using SYBR green in vitro.
Assay [3] addresses Glucose transporter (Leishmania mexicana) (UniProt O61059). Kind of assay: ST_JUDE_LEISH: Cytotoxicity at 2uM final concentration against transgenic Leishmania Mexicana promastigotes LmGT2 that are glucose transport deficient and complemented with the L. Mexicana glucose transporter 2. Activity is measured by DNA content using SYBR green in vitro.

Solute carrier family 2, facilitated glucose transporter member 1 (Homo sapiens), sequence (P11166 whole entry): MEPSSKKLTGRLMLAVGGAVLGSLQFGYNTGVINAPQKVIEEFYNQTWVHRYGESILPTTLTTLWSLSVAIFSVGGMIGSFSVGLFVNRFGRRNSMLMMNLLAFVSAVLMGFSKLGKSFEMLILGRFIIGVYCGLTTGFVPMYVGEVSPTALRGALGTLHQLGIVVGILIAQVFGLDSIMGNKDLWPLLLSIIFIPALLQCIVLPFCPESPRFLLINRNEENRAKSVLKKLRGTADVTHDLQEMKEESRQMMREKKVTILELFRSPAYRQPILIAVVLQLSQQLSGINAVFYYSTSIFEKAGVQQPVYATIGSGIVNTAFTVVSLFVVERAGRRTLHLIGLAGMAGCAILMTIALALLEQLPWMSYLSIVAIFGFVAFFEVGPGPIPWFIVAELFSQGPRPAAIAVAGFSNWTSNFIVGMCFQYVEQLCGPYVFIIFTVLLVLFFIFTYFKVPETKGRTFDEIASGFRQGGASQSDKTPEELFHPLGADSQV

For the compound `Nc1ncnc2cc(-c3cccc(S(N)(=O)=O)c3)sc12`, the inhibition in assay [1] worked out at 0.46%; in assay [2], 3.15%; in assay [3], 5.9%.

As to `Cc1cc(O)c(-c2ccc(S(=O)(=O)c3ccc(Cl)cc3)cc2)c(C)n1`, the inhibition was found to be 0.09% in assay [1], 0.81% in assay [2] and 1.44% in assay [3].

Turning to `COc1ccc(CCC(C)(C)NCC(O)c2cccc(C(F)(F)F)c2)cc1` (stereo unspecified), the results for the inhibition in assay [1], in assay [2] and in assay [3] were 3.28%, 3.58% and 5.12%, respectively.

Consider `COc1ccc2ccc(F)c(CC(=O)N3CCOC(CNCc4cccc(-c5ccc(F)cc5)n4)C3)c2n1` (stereo unspecified), for which the figures for the inhibition in assay [1], in assay [2] and in assay [3] were -1.79%, 0.05% and -0.12%, respectively.

Take `Cc1c(CNCCCNc2nc3ccccc3[nH]2)sc(C(F)F)c1Br`: the results for the inhibition in assay [1], in assay [2] and in assay [3] were 3.07%, 0.8% and 1.17%, respectively.

`COc1ccc2nc(-c3ccc(C(=O)NCCCN4CCN(c5cc(Cl)ccc5OC)CC4)cc3)[nH]c2c1`: the inhibition in assay [1] is 0.75%; in assay [2], 0.77%; in assay [3], -0.2%.

Turning to `CCN(CC)CC(O)c1cc(-c2ccc(OC)cc2)nc2cc(Cl)ccc12` (stereo unspecified), the figures for the inhibition in assay [1], in assay [2] and in assay [3] were 6.97%, 5.08% and 7.55%, respectively.

Regarding `COc1cc2c(C3CCN(CC4CCN(C(=O)/C=C/c5ccc(Cl)c(Cl)c5)CC4)CC3)c[nH]c2cn1`, the inhibition in assay [1] is 2.4%; in assay [2] it was -0.95%; in assay [3] it was -0.88%.

On to `CN(Cc1c(Cl)cnn1C)S(=O)(=O)c1ccc2ccccc2c1`, for which the inhibition in assay [1] turned out to be 5.51%; in assay [2], 7.25%; in assay [3], 5.64%.

`CC1(CCCCN2CCC(Cc3ccccc3)CC2)C(=O)Nc2ccccc21` (stereo unspecified): the inhibition in assay [1] is 6.25%; in assay [2], 5.65%; in assay [3], 4.71%.

Turning to `Cc1nc2nc(N)nc(N)c2c(C)c1Cc1ccc(Cl)cc1`, the inhibition in assay [1] stood at 33.4%; in assay [2] it was 43.3%; in assay [3], 28.7%.

For `COc1ccc2ncc(F)c(CCN3CCC(CNCc4cccc5c4OCO5)CC3)c2n1`, the inhibition is 2.01% in assay [1], 1.39% in assay [2] and 3.27% in assay [3].

For `COc1ccc2ncc(F)c(CCN3CCC(NCc4cc(F)c5c(c4)OCCO5)CC3)c2n1`, the values for the inhibition in assay [1], in assay [2] and in assay [3] were 14.4%, 20.5% and 17.9%, respectively.

Turning to `COc1ccc(Nc2nccc(N3CCC(NC(=O)Nc4cc(C)ccc4C)C3)n2)cc1` (stereo unspecified), the values for the inhibition in assay [1], in assay [2] and in assay [3] were 10.3%, 7.52% and 9.76%, respectively.

As to `O=C(Nc1cc(Cl)ccc1O)c1cc(-c2ccccc2O)no1`, the inhibition is -2.41% in assay [1], -2.61% in assay [2] and -2.64% in assay [3].

`CCN(CC(C)O)C(=O)c1ccc(-c2ccc(-c3nc4cccc(C)c4[nH]3)cc2)cc1` (stereo unspecified): the inhibition in assay [1] is 6.07%; in assay [2], -2.57%; in assay [3] it was 0.55%.

In the case of `Oc1ccccc1CCNCC1CCc2ccccc2C1` (stereo unspecified), the inhibition in assay [1] is -0.47%; in assay [2], -0.01%; in assay [3] it was 0.73%.

With `NC1CCN(c2nc(NCCCc3ccc(O)cc3)nc(NCc3ccccc3-c3ccc(C(F)(F)F)cc3)n2)CC1`, the results for the inhibition in assay [1], in assay [2] and in assay [3] were 1.49%, 2.87% and 3.83%, respectively.

Turning to `Cc1cc(NC2CCCC2)nc(Nc2ccccc2C)n1`, the inhibition in assay [1] was determined as 12.6%; in assay [2], 7.5%; in assay [3], 4.09%.

As for `COc1ccc(CNCc2cccc(-c3ccc(-c4nc5ccccc5[nH]4)cc3)c2)cc1`, the figures for the inhibition in assay [1], in assay [2] and in assay [3] were 3.35%, 1.89% and 3.52%, respectively.

Regarding `CN1C(C)(C)CC(NC(=O)c2ccc(-c3nc4cc(Cl)ccc4[nH]3)cc2)CC1(C)C`, the inhibition in assay [1] was determined as 1.69%; in assay [2], 2.24%; in assay [3], 2.7%.

Regarding `O=C(NC1CCC(N2CCC(c3nc4ccccc4s3)CC2)CC1)c1cc2ccccc2[nH]1` (stereo unspecified), the inhibition was -0.44% in assay [1], -2.33% in assay [2] and -1.51% in assay [3].

Regarding `CCn1c(-c2nonc2N)nc2c(-c3cccc(NC(=O)Nc4cccc(C#N)c4)c3)ncc(OCCCN)c21`, the inhibition in assay [1] came to 4.72%; in assay [2], 2.23%; in assay [3] it was 2.66%.

Regarding `CCOC(=O)C(NC(=O)c1ccc([N+](=O)[O-])o1)C(C)C` (stereo unspecified), the results for the inhibition in assay [1], in assay [2] and in assay [3] were -1.7%, -1.51% and -2.33%, respectively.

As for `CN(C)CC1c2[nH]c3ccccc3c2CCN1C(=O)Nc1ccc(Cl)c(Cl)c1` (stereo unspecified), the inhibition stood at 5.56% in assay [1], 7.79% in assay [2] and 5.8% in assay [3].

Take `CCCc1cc(OC)c(CC2c3cc(O)c(Cl)cc3CCN2C)cc1OC` (stereo unspecified): the inhibition is 9.73% in assay [1], 7.17% in assay [2] and 14.9% in assay [3].

Consider `CN1CCN(CC(=O)Nc2ccc(-c3cccc(-c4nc5cc(F)ccc5[nH]4)c3)cc2)CC1`, for which the inhibition was -0.65% in assay [1], 0.74% in assay [2] and -1.87% in assay [3].

Consider `O=S(=O)(NC1CCN(c2ccnc3ccccc23)C1)c1ccc(OC(F)(F)F)cc1` (stereo unspecified), for which the figures for the inhibition in assay [1], in assay [2] and in assay [3] were 2.25%, -0.51% and 2.41%, respectively.

With `Fc1ccc2[nH]c(-c3ccc(-c4cccc(CN5CCN(CCN6CCOCC6)CC5)c4)cc3)nc2c1`, the inhibition in assay [1] was 4.48%; in assay [2] it was 3.16%; in assay [3] it was 1.99%.

As for `O=S(=O)(NCCN1CCCC1)c1cccc(-c2ccc(CNCc3ccsc3)cc2)c1`, the inhibition was found to be 2.71% in assay [1], 1.13% in assay [2] and 3.02% in assay [3].

`O=C(/C=C/c1ccc(Cl)c(Cl)c1)NCCCCCN1CCC(CCNC(=O)/C=C/c2ccccc2F)CC1`: the inhibition in assay [1] is 2.07%; in assay [2], -1.13%; in assay [3], 2.95%.

Consider `CC1(C)N=C(NC(=O)Nc2ccc([N+](=O)[O-])cc2)N=C(N)N1OCc1cccc2ccccc12`, for which the results for the inhibition in assay [1], in assay [2] and in assay [3] were 2.41%, 4.36% and 5.77%, respectively.

In the case of `CN(C)CCNCc1ncsc1-c1ccc2c(Nc3ccc(F)cc3Cl)ccnc2c1`, the inhibition was found to be 3.88% in assay [1], 4.3% in assay [2] and 4.59% in assay [3].

`CCCOc1ccccc1-c1nc2[nH]c3c(c2c(=O)[nH]1)CCN(C)C3`: the inhibition in assay [1] is -1.19%; in assay [2], -0.54%; in assay [3], -1.12%.

As to `CC(=O)Nc1cccc(C(=O)Nc2ccc(-c3cccc(-c4nc5cccc(C)c5[nH]4)c3)cc2)c1`, the inhibition in assay [1] is 0.48%; in assay [2], 1.78%; in assay [3], 0.36%.

As for `O=C(/C=C/c1ccc(Cl)cc1)NCCCCCN1CCC(C(=O)Nc2ccc(Cl)cc2)CC1`, the inhibition was -0.92% in assay [1], 0.51% in assay [2] and 2.24% in assay [3].

With `COc1cc(/C=C/C(=O)NC2CCC(N3CCC(c4ccccc4C)CC3)CC2)cc(OC)c1` (stereo unspecified), the inhibition is -0.75% in assay [1], -0.16% in assay [2] and 0.77% in assay [3].
